Assay results taken from PubChem BioAssay AID781 (Emory University Molecular Libraries Screening Center, 2007).
About 1,600 (0.73%) of roughly 220,000 compounds were called active. The sample holds actives, similar compounds and a random draw of the others, so the mix is not that of the screen.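 The calls were made as follows: active = inhibition above about 70% (limit read from the data); inactive = the rest.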

Target: 14-3-3 protein zeta/delta (Bos taurus) (UniProt P63103)
Experiment: disruptors of 14-3-3 zeta phospho-Bad complex – biochemical, TR-FRET, bovine 14-3-3 zeta, primary screen (AID 781);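 also: 0% = full 14-3-3 plus peptide FRET controls and 100% = background without 14-3-3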
Details: TR-FRET 14-3-3zeta/Dy647-pBad peptide displacement, 1 h; at 21.7 µM; stronger effect = higher value

Sequence of 14-3-3 protein zeta/delta (Bos taurus) (P63103 whole entry, looked up): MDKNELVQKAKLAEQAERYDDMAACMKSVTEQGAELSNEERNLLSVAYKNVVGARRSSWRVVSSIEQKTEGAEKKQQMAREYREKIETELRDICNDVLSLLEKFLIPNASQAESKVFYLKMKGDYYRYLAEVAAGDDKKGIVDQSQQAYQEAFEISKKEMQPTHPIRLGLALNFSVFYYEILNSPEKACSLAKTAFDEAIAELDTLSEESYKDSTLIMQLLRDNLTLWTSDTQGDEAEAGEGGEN

Row | Compound | inhibition
1 | COc1ccc(-c2c(C(C)=O)c(C)nc3sc4c(=O)n(-c5ccc(C)cc5)nnc4c23)cc1 | 81.2% (active)
2 | CCN(CC)CC(=O)Nc1sc2c(c1C(=O)c1ccccc1C)CCC2 | -10.9% (inactive)
3 | Cc1ccc(C(C)NC(=O)Cn2nc(C)c([N+](=O)[O-])c2C)cc1 (stereo not given) | 5.36% (inactive)
4 | CC(C)Nc1nnc(SCC(=O)/C=C2\N(C)c3ccccc3C2(C)C)s1 | 0.42% (inactive)
5 | COc1ccc(C(=O)N(Cc2ccc(N(C)C)cc2)C2CCS(=O)(=O)C2)cc1 (stereo not given) | -0.9% (inactive)
6 | Cc1cccc(C(=O)Nc2ccc3c(c2)C(=O)N(CC(C)C)C3=O)c1 | -3.81% (inactive)
7 | COC(=O)c1c(NC(=O)c2c(Cl)cnn2C)sc(C)c1C | -11.9% (inactive)
8 | CCOc1ccc(S(=O)(=O)NCC2CCCO2)cc1 (stereo not given) | 90.7% (active)
9 | COc1ccc(C)cc1S(=O)(=O)Nc1cccc(Cl)c1Cl | -10% (inactive)
10 | O=c1[nH]c(=S)[nH]c2[nH]c(=S)[nH]c12 | 73.3% (active)
11 | Cc1cccc(C(=O)Nc2ccc(C(=O)/C=C/c3cccs3)cc2)c1 | 14.9% (inactive)
12 | NC1=NC(=O)S/C1=C\c1ccc(O)cc1 | -5.85% (inactive)
13 | Cc1ccc(CN2CCN(Cc3ccc(OCCO)cc3)CC2CCO)o1 (stereo not given) | -4.12% (inactive)
14 | O=C1CC(=O)Nc2cc(S(=O)(=O)N3CCN(c4cccc(C(F)(F)F)c4)CC3)ccc2N1 | 9.3% (inactive)
15 | Cc1ccc2nc3n(c(=O)c2c1)CCC3 | -3.59% (inactive)
16 | CN(C)CCN=c1cc(-c2ccccc2)oc2ccc(Cl)cc12 | -12% (inactive)
17 | FC(F)(F)c1nc(-c2ccccc2)ncc1-c1nnnn1-c1ccccc1 | 13.7% (inactive)
18 | CCOC(=O)N1CCN(CC(=O)c2c(C)[nH]c3ccccc23)CC1 | -1.72% (inactive)
19 | O=C(NNc1cc(Cl)cc(Cl)c1)c1c(F)cccc1Cl | -1.3% (inactive)
20 | Cn1cc(/C=C/C(=O)N2CCCC(C(=O)c3ccc(C(F)(F)F)cc3)C2)cn1 (stereo not given) | -7.47% (inactive)

Row | Compound | inhibition
21 | CCC(Oc1ccccc1)C(=O)NCc1cccnc1 (stereo not given) | -2.17% (inactive)
22 | CN(CC(=O)N1CCN(c2ccccc2)CC1)S(=O)(=O)c1cccs1 | -17.7% (inactive)
23 | c1ccc(C2CNCc3c2ccc2ccccc32)cc1 (stereo not given) | -8.65% (inactive)
24 | Nc1nnc(SCCN2C(=O)c3ccccc3S2(=O)=O)s1 | 5.12% (inactive)
25 | Cc1csc(NC(=O)C2CCCN2C(=O)OCC(C)C)n1 (stereo not given) | -4.68% (inactive)
26 | COc1ccc(NC(=S)N2CCc3cc(OC)c(OC)cc3C2)cc1 | -0.16% (inactive)
27 | Fc1ccc(N2CCN(Cc3cnc(Oc4ccc(Br)cc4)s3)CC2)cc1 | -11.7% (inactive)
28 | O=C(Nc1ccncc1)c1cc(-c2ccccn2)nc2ccc(Br)cc12 | 44.9% (inactive)
29 | Cc1cc(NC(=O)CSc2nc(C(C)C)nc3sc4c(c23)CCC(C)C4)no1 (stereo not given) | 2.28% (inactive)
30 | CC(Sc1nc2c([nH]c3ccccc32)c(=O)n1C)c1ccccc1 (stereo not given) | 98.1% (active)
31 | Cc1nc(SCC(=O)Nc2cc(C)on2)c2c(C)c(C)sc2n1 | 85.3% (active)
32 | CCc1cc2c(NC3CCCC3)ncnc2s1 | 12.9% (inactive)
33 | O=S(=O)(NCC1CCCO1)c1ccc2ccccc2c1 (stereo not given) | 2.47% (inactive)
34 | COCn1c(COc2ccccc2)nc2ccccc21 | 0.06% (inactive)
35 | CCCCOc1ccc(CON(C(C)=O)C(C)=O)cc1Cl | 3% (inactive)
36 | Cc1ccc(OCC(=O)NC(C)c2ccccc2)c([N+](=O)[O-])n1 (stereo not given) | 7.44% (inactive)
37 | COC(=O)c1c(C)oc(C)c1S(=O)(=O)Nc1ccc(C(C)C)cc1 | 3.11% (inactive)
38 | Cn1c(COc2ccc(Cl)cc2)nc2ccccc2c1=O | 89.6% (active)
39 | CCCCCCNS(=O)(=O)c1ccccc1Br | -7.16% (inactive)
40 | COc1ccc(OCc2ccc(-c3nc4ccccc4c(=O)n3N)o2)cc1 | -11.1% (inactive)

Row | Compound | inhibition
41 | N/C(=N\OC(=O)Cc1ccccc1[N+](=O)[O-])c1ccc(Br)cc1 | 93.1% (active)
42 | CN(CC(O)COc1ccc(S(=O)(=O)N2CCOCC2)cc1Cl)C1CCCCC1 (stereo not given) | -11.1% (inactive)
43 | O=c1cc(CO)oc(C(Nc2cccc(C(F)(F)F)c2)c2ccccn2)c1O (stereo not given) | 2.47% (inactive)
44 | COc1ccc(N2CCN(C(=O)c3ccc4c(Cl)c5c(nc4c3)CCCC5)CC2)cc1 | -10.1% (inactive)
45 | C=CCn1c(N)c(C(=O)OCC(C)C)c2nc3ccccc3nc21 | 79.3% [fluorescence artefact?] (active)
46 | Cc1cccc(N2CCN(C(=O)/C=C/c3ccco3)CC2)c1C | -4.76% (inactive)
47 | CC(C)c1cc(C(=O)O)n[nH]1 | 65.1% (inactive)
48 | O=C(CN1CCN(C2CCCCC2)CC1)Nc1ccccc1N1CCCCC1 | 72.6% (active)
49 | O=C(NCc1cccs1)c1cc(-c2ccccn2)nc2ccc(Br)cc12 | 90.8% (active)
50 | CCCCN(C)C(=O)c1ccc2c(c1)N(CC)C(=O)c1ccccc1S2(=O)=O | 75.6% (active)
51 | Cc1nc2nc(SCC(=O)c3ccccc3)[nH]c2cc1Br | -3% (inactive)
52 | Cc1ccc2cc(C#N)c(NCCNC(=S)NCCCN3CCOCC3)nc2c1 | -9.87% (inactive)
53 | Cn1c(-c2ccco2)nc2cc3ccccc3cc21 | 75.6% (active)
54 | COc1cc(NC(=S)NCCSc2ccc(C)cc2)cc(OC)c1 | -12.2% (inactive)
55 | O=C1CCCC(O)=C1N=Nc1ccc2ncsc2c1 | 3.62% (inactive)
56 | COc1ccccc1NC(=O)CSc1nc2sc(C)c(C)c2c(=O)n1Cc1ccco1 | -6.57% (inactive)
57 | Cc1cc(NC(=O)c2cnn3cccnc23)n(-c2ccccc2)n1 | 7.08% (inactive)
58 | CCOC(=O)C1CCN(S(=O)(=O)c2cc(F)ccc2OC)CC1 | -7.19% (inactive)
59 | Cc1oc2nc(SCC(=O)Nc3ccc(S(N)(=O)=O)cc3)nc(NC(=O)c3ccccc3)c2c1C | -6.33% (inactive)
60 | COc1ccc(C(c2nnnn2Cc2cccs2)N2CCN(c3ccccc3)CC2)cc1OC (stereo not given) | -7.19% (inactive)
